Test results: PubChem BioAssay AID489028 (Sanford-Burnham Center for Chemical Genomics, 2010)
Out of some 10,000 compounds screened, about 5,600 (56%) were called active. Cut-off read from the data, not from the text of the source: active = inhibition above about 40%; inactive = the rest. The set was probably picked from earlier hits. Only a sample is shown.

target: Protein Mdm4 (Homo sapiens) + E3 ubiquitin-protein ligase Mdm2 (Homo sapiens) (UniProt O15151+Q00987); experiment: Mdm2-MdmX complex disruptors, retested hits, confirmation, luminescence, single concentration (AID 489028); settings: Mdm2-MdmX binding, luminescent assay; at 8 µM; stronger effect = higher value
Sequence (O15151 whole entry, looked up): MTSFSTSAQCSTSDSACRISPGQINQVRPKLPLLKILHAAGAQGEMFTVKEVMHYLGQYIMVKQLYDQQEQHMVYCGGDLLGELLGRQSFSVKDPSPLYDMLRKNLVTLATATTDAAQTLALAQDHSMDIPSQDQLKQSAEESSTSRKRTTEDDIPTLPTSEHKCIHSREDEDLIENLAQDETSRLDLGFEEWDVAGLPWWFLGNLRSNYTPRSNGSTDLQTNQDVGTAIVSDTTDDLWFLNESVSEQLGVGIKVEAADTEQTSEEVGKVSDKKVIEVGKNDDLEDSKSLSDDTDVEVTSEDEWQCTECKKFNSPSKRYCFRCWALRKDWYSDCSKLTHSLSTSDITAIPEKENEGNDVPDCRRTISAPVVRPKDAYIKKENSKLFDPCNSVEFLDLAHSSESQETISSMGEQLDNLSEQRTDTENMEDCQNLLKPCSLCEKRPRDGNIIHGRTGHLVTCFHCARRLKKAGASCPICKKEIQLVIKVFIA
Sequence (Q00987 whole entry, looked up): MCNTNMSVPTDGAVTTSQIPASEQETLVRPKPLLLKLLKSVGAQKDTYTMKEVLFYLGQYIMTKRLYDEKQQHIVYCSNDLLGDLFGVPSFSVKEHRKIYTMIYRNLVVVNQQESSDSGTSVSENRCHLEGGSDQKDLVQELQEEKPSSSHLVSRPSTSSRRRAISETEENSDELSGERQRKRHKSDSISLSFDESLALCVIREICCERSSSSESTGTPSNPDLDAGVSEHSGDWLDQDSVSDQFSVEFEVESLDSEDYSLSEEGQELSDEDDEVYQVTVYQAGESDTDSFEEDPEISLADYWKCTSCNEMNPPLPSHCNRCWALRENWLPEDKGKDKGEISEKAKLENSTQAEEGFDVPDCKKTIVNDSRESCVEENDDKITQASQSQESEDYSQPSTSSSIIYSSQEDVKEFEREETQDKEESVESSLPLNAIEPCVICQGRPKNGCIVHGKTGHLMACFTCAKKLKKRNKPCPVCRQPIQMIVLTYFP

inhibition, inactive:
COc1ccc(OC)c(C2C3=C(N=c4s/c(=C\c5cccc(O)c5)c(=O)n42)c2ccccc2CC3)c1 (stereo not given) 28.1%
CCC1CCCCN1CCCNC(=O)c1cc2c(Cl)nc3ccccc3c2s1 (stereo not given) 26%
O=C(C[C@H]1C/C=C\C[C@@H](NC(=O)OCC2c3ccccc3-c3ccccc32)C(=O)O[C@@H](c2ccccc2)CNC1=O)N[C@H](CO)Cc1ccccc1 28.4%
CCCCCCSc1ccc([C@@H]2[C@@H]3C(=O)N(CC)C(=O)[C@@H]3[C@]3(C(=O)OC)CCCCN23)cc1OC 21.6%
CC1=CC(C)(C)Nc2ccc(OC(=O)CN3C(=O)C4CCCCC4C3=O)cc21 (stereo not given) 9.75%
COc1ccccc1C(=O)NC(=S)NC12CC3CC(CC(C3)C1)C2 21.8%
Clc1ccc2c(c1)C1=C(C(c3ccncc3)O2)C(c2ccc(Br)cc2)n2ncnc2N1 (stereo not given) 25.8%
Cc1cc(C)c2[nH]c(=O)c(CN(Cc3ccccc3)C(=S)NCCCN(C)C)cc2c1 37%
CCn1c(/C=C/Nc2ccccc2)[n+](CC)c2ccc(C(=O)OCC(F)(F)F)cc21 13.1%
CCCC[C@@H]1CN=C(N)N1CCc1cc(C(F)(F)F)cc(C(F)(F)F)c1 32.2%
CC(C)c1ccccc1OCC(O)CN(CC(O)COc1cccc2ccccc12)C(C)C (stereo not given) 29.8%
CN(C)CCCN(C(=O)c1ccc(S(=O)(=O)N2CCCCCC2)cc1)c1nc2cc3c(cc2s1)OCCO3 29.6%
CN1CCN(c2ccccc2NC(=O)COc2ccc(C3CCCCC3)cc2)CC1 20%
CCN(CC)CCC(c1cc(OC)c(OC)c(OC)c1)c1c(OC)cc(OC)c2c(-c3ccccc3)cc(=O)oc12 (stereo not given) 27.6%
CC1=C(C)CC(C(=O)NNC(=O)c2ccccc2O)C(C(=O)O)C1 (stereo not given) 38.8%
COc1ccc(C(=O)/C=C/c2cccnc2)c(OC)c1 -4.6%
Cc1cccc(NC(=S)NCc2ccc3[nH]c4c(c3c2)CCCC4)c1 10.7%
Cc1ccc(C(=O)NNC(=O)c2cc3cc4ccccc4nc3s2)cc1 26.1%
COc1ccc(OC)c(Nc2nc(-c3ccc(O)c(O)c3)cs2)c1 38.4%
CC(=NCC1CCCO1)c1c(O)[nH]c(=O)[nH]c1=O (stereo not given) 7.4%
CCOc1ccc(C(C)=O)cc1COC(=O)c1cnc(Cl)c(Cl)c1 19%
CC(=O)Nc1ccc(S(=O)(=O)Nc2ccc(N3CCCCC3)cc2)cc1 3.05%
C=CCN(CC=C)S(=O)(=O)c1ccc(C(=O)Nc2sc3c(c2C(N)=O)CCCCC3)cc1 10.8%
COc1ccc(-c2nc3cc(C)ccn3c2NC2CCCCC2)cc1SC1CCCCC1 19.9%
CCOC(=O)c1ccc(NC(=O)c2c(NCc3ccccc3)[nH]c(=O)[nH]c2=O)cc1 12.4%
CC(C)(C)OC(=O)NNc1c2ccccc2nc2ccccc12 21.1%
COc1ccc(C(=O)NC(=S)NNC(=O)CCc2ccccc2)cc1 4.55%
CCCc1ccc(OCC(=O)NNC(=S)NC(=O)c2ccco2)cc1 23.9%
Cc1nc(N2CCN(c3ccccn3)CC2)c2c(C)c(C(=O)Nc3ccc(F)c(Cl)c3)sc2n1 34.2%
O=C(Oc1c(-c2ccco2)oc2ccccc2c1=O)c1cccnc1 37.6%
CCCCn1ccnc1C(=O)c1cccc(S(=O)(=O)N2c3ccccc3CC2C)c1 (stereo not given) 9.35%
Nc1cccc(-c2cc(-c3ccccc3)nc(-c3cccc(N)c3)n2)c1 9.85%

inhibition, active:
O=C(/C=C/Sc1ncn[nH]1)c1ccc(Cl)cc1 80.4%
Cc1ccccc1C(CC(=O)c1cccs1)C(C#N)C#N (stereo not given) 54.7%
Cc1nc(N=C(N)N)nc2c(C)cccc12 53.1%
CCOC(=O)/C=C/C(=O)OCC(=O)NC(c1ccccc1)c1ccccc1 74.5%
O=C(CCCN1C(=O)/C(=C/c2cccs2)SC1=S)Nc1ccc(O)cc1 61.5%
O=C(Cn1nnc(-c2ccccc2)n1)N/N=C/c1ccc(-c2ccc(Cl)cc2)o1 55.2%
Cn1nc(-c2ccccc2)c(CSc2cccc(Cl)c2)c1Cl 48.5%
CCN1C(=O)/C(=C\N2CCN(c3cccc(Cl)c3)CC2)SC1=S 45.1%
Cc1ccc(-c2cn3cc(C)ccc3n2)cc1 81.3%
NC(N)=N/N=C/c1ccc(OCc2ccc(Cl)cc2Cl)cc1 99.7%
c1ccc(C2CCC(N3CCC(N4CCCCC4)CC3)CC2)cc1 (stereo not given) 86.5%
COC(=O)c1c(NC(=O)COc2ccc(Cl)cc2Cl)sc2c1CC(C)(C)NC2(C)C 73.6%
Cc1cccc(-n2c(C)cc(/C=N\NC(=O)c3cccs3)c2C)c1 40.1%
Cc1cccc(Nc2ccccc2C(=O)NCc2ccco2)c1C 43.1%
O=[N+]([O-])/C=C/c1ccc2c(ccn2Cc2ccccc2)c1 52.9%
CCCCCCCCCCOC(=O)Cn1c(COc2cccc(OC)c2)[n+](C)c2ccccc21 53%
Cc1[nH]c(C)c(S(=O)(=O)N2CCN(c3cccc(C(F)(F)F)c3)CC2)c1C(=O)N1CCCCC1 52.8%
COCCCNc1nc2c(-c3cccc(C)c3)nnn2c2ccc(Cl)cc12 67%
COc1ccc(NC(=O)c2cc(-c3cc(OC)c(OC)c(OC)c3)nc3ccccc23)c(OC)c1 57%
CN(c1ccccc1)S(=O)(=O)c1cc(C(=O)N2CCN(c3ncccn3)CC2)ccc1Cl 50.1%
O=C(CCl)Nc1cccc(CP(=O)(c2ccccc2)c2ccccc2)c1 93.8%
Cc1ccc(-n2[nH]c(C)c(/C=N/NC(=O)c3cccc([N+](=O)[O-])c3)c2=O)cc1C 82.2%
CC(=O)N1CCc2c(sc(NC(=O)CCS(=O)(=O)c3ccccc3)c2C#N)C1 45.3%
Cc1ccc(-c2nc3ccccc3[nH]2)cc1NC(=O)c1sc2ccccc2c1Cl 57.4%
COc1cccc2cc(C(N)=O)/c(=N\NC(=O)c3ccccc3)oc12 44%
O=C1N/C(=C/c2cccn2-c2ccccc2)C(=O)N1c1cccc(Cl)c1 59.4%
CC(C)(C)Nc1nc(-c2ccccn2)nc2ccccc12 85.5%
Cc1ccc(-c2csc(NC3OC(=O)c4ccccc43)n2)cc1 (stereo not given) 76%
Cc1c(C(=O)N/N=C/c2ccccc2)[nH]c2c([N+](=O)[O-])cccc12 62.2%
C[C@@H](NC(=O)OC(C)(C)C)c1nnc(S(=O)(=O)Cc2ccccc2)o1 54%
Cc1cc(=O)oc2cc(OCC3CC(c4ccccc4Cl)=NO3)ccc12 (stereo not given) 47.2%
CCNC(=O)c1c(O)c2cccc3c2n(c1=O)CC3 75.1%
COc1cc(/C=N/NC(=O)Nc2ccccc2)ccc1OCCOc1ccccc1C 72.8%
CSc1nc(-c2ccccc2)nc(C(Cl)Cl)n1 98.6%
Cc1oc2c(c1C(=O)N1CCOCC1)C(=O)c1ccccc1C2=O 62.5%
C=C(C)C(=O)O[C@H]1C/C(C)=C\C(=O)/C=C(\C)[C@H](O)[C@@H]2OC(=O)C(=C)[C@@H]21 56.6%
O=C(N/N=C\c1cc2c(cc1Cl)OCO2)c1ccc(Br)s1 57.1%
CCCc1nc(NCc2ccc3c(c2)OCO3)c2nnn(Cc3ccccc3Cl)c2n1 62%
O=S(=O)([N-]c1nc2ccccc2nc1-[n+]1ccc(Cc2ccccc2)cc1)c1ccc(Br)s1 60%
Cc1nnc(NC(=O)Nc2ccc(Cl)c(Cl)c2)s1 86.5%
Cc1cccn2c(=O)c3cc(C(=O)NCCN4CCOCC4)c(=N)n(Cc4cccnc4)c3nc12 49.2%
CCc1ccc(CNC(=O)C2CCN(c3nnc(C)c4c(C)n(-c5ccc(C)cc5)nc34)CC2)cc1 56.7%
COc1cccc2sc(NNC(=O)c3nc4ccccc4s3)nc12 45.7%
COc1cc2c(cc1OC)C(C)N(S(=O)(=O)c1cnc(Cl)c(Cl)c1)CC2 (stereo not given) 58.1%
CCOC(=O)c1c(-c2ccc(C)cc2C)csc1NC(=O)CSc1nnnn1C 51%
O=C(CCCN1C(=O)/C(=C\c2ccco2)SC1=S)Nc1cccc2ccccc12 94.5%
COc1ccc(-c2cc(C(F)(F)F)nc(S(C)(=O)=O)n2)cc1OC 56.1%
FC(F)(F)c1ccc(CN2C[C@@H]3C(c4ccccc4)C4(c5ccccc5)CC3(C4)[C@H]2c2ccccc2)cc1 (stereo not given in full) 94.5%
Oc1c(CN2CCCC2)cc(COCc2ccccc2)c2cccnc12 66%
Cn1cc([N+](=O)[O-])c(C(=O)Nc2cnn(Cc3ccc(F)cc3)c2)n1 57.5%
COc1ccccc1C1C2=C(COC2=O)Nc2cc3c(cc21)OCO3 (stereo not given) 62.8%
COc1ccc(-c2cc(C(=O)N(C)Cc3ccc(OC)c(OC)c3OC)c3ccccc3n2)cc1OC 46.9%
CCOC(=O)/C(=C\c1ccc([N+](=O)[O-])cc1)C(=O)c1cc(C(C)=O)c(Nc2ccccc2)s1 99.6%
COc1cccc(CNCCc2c[nH]c3ccccc23)c1OCc1ccccc1F 45.4%
CC(=O)Oc1c(C(=O)c2nnc(C)o2)c(=O)n(Cc2ccccc2)c2ccccc12 55%
FC(F)(F)c1nnc2c3ccccc3c(Cl)nn12 47%
CC(Nc1nc(N2CCCC2)nc2ccccc12)c1ccccc1 (stereo not given) 40.5%
O=C1NC[C@@H](c2ccccc2)OC(=O)[C@H](Cc2ccc(F)cc2)CC/C=C/C[C@H]1CC(=O)N(CCO)Cc1ccccc1 54.5%
